TRPML1 agonist = activates the human TRPML1 channel | AID 624414 | actives 0.12% (n = 410,000) | TRPML1-expressing cells, Ca2+ dye fluorescence, FDSS | activation, % (no concentration beside the values); in the data active = activation above about 50%; inconclusive = mostly about 30% to 49%
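Tetracycline-induced TRPML1-DL cells are seeded and incubated overnight before loading with a no-wash Ca2+ dye and quencher. Agonist activity is taken from the 110 s fluorescence read following compound pin-transfer on an FDSS, before EC80 54-4 challenge.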
TRPML1 inh = blocks the human TRPML1 channel. actives 0.02% (n = 390,000). Q9GZU1. activity change, negative = inhibition, % (concentration not given with the values). TRPML1-inducible cells, Ca2+ dye fluorescence, FDSS; active compounds read low; inhibition of EC80 agonist-evoked calcium signal; in the data active = activity change below about -50%; inconclusive = between about -30% and that limit;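 also: stimulus is agonist 54-4 at its EC80 concentration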
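Tet-induced TRPML1-DL cells loaded with Ca8 no-wash calcium dye were read kinetically on FDSS. Compound addition was followed by EC80 agonist 54-4 (4 uM final); inhibition was read over 110 s.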
D3 ag = activates the human D3 dopamine receptor; D3R DiscoveRx beta-arrestin cells, luminescence, 90 min; max activation, %; actives 0.58% (n = 410,000); in the data active = max activation above about 30%
Target sequence (P35462 whole entry, looked up): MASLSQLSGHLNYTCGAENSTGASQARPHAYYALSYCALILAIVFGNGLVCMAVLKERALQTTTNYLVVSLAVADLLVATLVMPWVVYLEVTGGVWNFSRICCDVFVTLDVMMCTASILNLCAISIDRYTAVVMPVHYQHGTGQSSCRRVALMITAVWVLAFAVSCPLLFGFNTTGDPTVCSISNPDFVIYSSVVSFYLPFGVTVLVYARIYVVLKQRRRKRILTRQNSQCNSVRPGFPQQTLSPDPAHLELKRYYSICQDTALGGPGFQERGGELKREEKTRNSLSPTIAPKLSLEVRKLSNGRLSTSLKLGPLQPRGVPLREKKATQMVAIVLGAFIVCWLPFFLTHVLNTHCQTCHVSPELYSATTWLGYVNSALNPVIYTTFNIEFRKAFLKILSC
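Cells at 1500/well, incubated overnight, then treated with pinned compounds (dopamine as control) for 90 min at 37 degrees C. DiscoveRx reagent added for 30 - 60 minutes at room temperature; luminescence read.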
DRD3 antagonist = antagonists of human D3 dopamine receptor; D3R cells, DiscoveRx beta-arrestin luminescence, antagonist mode; active compounds read low; max response, negative = inhibition, %; actives 2.5% (n = 360,000); in the data active = max response below about -50%; inconclusive = no clear call, values can overlap the other calls
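Cells plated overnight at 1500 cells/well, then exposed to library compounds with dopamine controls for 90 minutes at 37 degrees C. DiscoveRx reagent added for 30–60 minutes at room temperature; luminescence read, quantitative HTS format.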
Large screens that a line does not name were inactive. Only some compounds are listed: those with a hit (about 2.9% of all), similar ones and a draw of the others.

CC(OC(=O)c1ccccc1Br)C(=O)Nc1nc(-c2cccc([N+](=O)[O-])c2)cs1 (stereo not given)	none
Cc1ccccc1C(=O)NCc1nnc(SCC(=O)N2c3ccccc3Sc3ccccc32)n1C	DRD3 antagonist -64
CCCc1nc2ccc(C)cn2c1Cc1cccc(F)c1	none (no result: TRPML1 inh)
O=C(NC(c1ccc(Cl)cc1)c1ccsc1)C1CCN(Cc2ccc(Oc3ccccc3)cc2)CC1 (stereo not given)	DRD3 antagonist -64 (no result: TRPML1 inh)
Cc1cccc(NC(=O)Cn2c(=O)n(CCc3ccccc3)c(=O)c3sc4ccccc4c32)c1	none (no result: DRD3 antagonist)
CCN(CC)S(=O)(=O)c1ccc(N2CCN(CCOc3ccc(OC)cc3)CC2)nc1	D3 ag 61
CCN1CCN(C(=O)c2ccc3c(=O)n(CCC4=CCCCC4)c(=O)[nH]c3c2)CC1	DRD3 antagonist -54
CCc1ccc(-n2c(=S)sc3c(=O)[nH]c(SCC(=O)NC4CCCCC4)nc32)cc1	DRD3 antagonist -51
CN(C)CC/C=C1\c2cc(Cl)ccc2Sc2cc(F)c(F)cc21	DRD3 antagonist -104
Clc1ccc(SCCCN2CCCCC2)cc1	DRD3 antagonist -80
CCn1c(C(=O)N2CCC(C(=O)N3CCN(c4ccc(OC)cc4)CC3)CC2)cc2sccc21	none (no result: DRD3 antagonist)
Cc1ccc(NC(=O)CCCn2c3ccccc3c(=O)c3cc(C)ccc32)c(Br)c1	D3 ag 39 (no result: DRD3 antagonist)
COC(=O)c1ccccc1OCCN1CCCCCC1	DRD3 antagonist -57
CCCC12CN3CC(C)(CN(C1)C3c1ccc(OCc3ccccc3)cc1)C2=O (stereo not given)	none (no result: DRD3 antagonist)
Cn1c(CSc2nc3ccccc3s2)n[nH]c1=S	DRD3 antagonist -64.7
O=C(CCNC(=O)Cn1ccc2ccccc2c1=O)NCCCN1CCN(c2ccccc2F)CC1	DRD3 antagonist -68
COc1ccc(-n2nc(C(=O)Nc3ccc(C(C)=O)cc3)nc2-c2ccccc2)cc1	none (no result: DRD3 antagonist)
CCOC(=O)c1ccc(CNc2ncnc3nc[nH]c23)cc1	none (no result: TRPML1 inh, D3 ag, DRD3 antagonist)
CCn1cc(C(=O)NCC2CCCO2)c(=O)c2cc(S(=O)(=O)N(C)C)ccc21 (stereo not given)	none
COc1cccc(/C=N/NC(=O)c2cc(-c3cccn3C)n[nH]2)c1	DRD3 antagonist -51
CC1Nc2ncnc(N3CCOCC3)c2N(Cc2ccc(Cl)cc2)C1=O (stereo not given)	DRD3 antagonist inconclusive
CC1(C)S[C@@H]2[C@H](NC(=O)C(c3ccccc3)S(=O)(=O)O)C(=O)N2[C@H]1C(=O)O (stereo not given in full)	none (no result: TRPML1 agonist, TRPML1 inh, DRD3 antagonist)
COc1ccccc1C1CCN(Cc2ccc3ccccc3c2)CC1	DRD3 antagonist -62
Cc1cccc(N2CCN(c3ccc4cc(S(=O)(=O)N5CCC(C)CC5)ccc4n3)CC2)c1C	none (no result: DRD3 antagonist)
O=c1[nH]c(=O)n(Cc2ccccc2)c2c1C(C(F)(F)F)(C(F)(F)F)N=C(c1ccco1)N2	none
O=C(Nc1ccccc1C(=O)O)c1cc(S(=O)(=O)N2CCCCC2)c(Cl)cc1Cl	D3 ag 31
CC1CCN(CCCNC(=O)C2CCCN(c3ncnc4c3nc3n4CCCCC3)C2)CC1 (stereo not given)	none
c1cc2c3c(c1)CCC[N+]3(C1CCCCC1)CCC2	none (no result: TRPML1 inh, D3 ag, DRD3 antagonist)
COc1ccc(NC(=S)N(CCCN2CCCCCC2)Cc2cccs2)cc1	none
O=[N+]([O-])c1cccc(COc2cccc(CN3CCCCC3)c2)c1	DRD3 antagonist -77
O=C[C@H](O)[C@@H](O)[C@H](O)[C@H](O)CO	none (no result: TRPML1 agonist, TRPML1 inh, DRD3 antagonist)
O=c1oc(-c2ccccc2F)nc2c1cnn2-c1ccccc1	DRD3 antagonist -64.5
CCn1cc(/C=C(\NC(=O)c2ccc(OC)c(OC)c2)C(=O)NCCCn2ccnc2)c2ccccc21	none (no result: DRD3 antagonist)
CCN(CC)S(=O)(=O)c1ccc(C(=O)Nc2nnc(CSC)o2)cc1	none
CC(=O)Nc1cccc(NC(=O)CSc2cn(CC(=O)N3CCCCCC3)c3ccccc23)c1	none (no result: DRD3 antagonist)
S=c1c2c(nc3nc[nH]n13)CCC2	none
Cc1cc(C)cc(-n2c3ccc(NC(=O)Cc4cccc5ccccc45)cc3c(=O)n2C)c1	none (no result: TRPML1 inh)
COc1ccc2cc3cc(C(=O)NCCCN4CCC(C)CC4)oc3nc2c1	DRD3 antagonist -58
OC[C@H]1O[C@@H](n2cnc3c(=S)nc[nH]c32)[C@H](O)[C@@H]1O	none (no result: TRPML1 agonist, TRPML1 inh, DRD3 antagonist)
CCOc1ccc(NC(=O)CN(C)C(=O)c2ccc(N3CCCCC3)c([N+](=O)[O-])c2)cc1OCC	none
O=[N+]([O-])c1ccc(N/N=C/c2sc(N3CCOCC3)nc2-c2ccccc2)c(S(=O)(=O)Nc2ccc(Cl)cc2)c1	DRD3 antagonist -70
COc1cccc(COc2ccccc2C2Nc3ccc(Br)cc3C(=O)N2NC(=O)c2ccncc2)c1 (stereo not given)	DRD3 antagonist -55.3
Cc1cc(C)c(NC(=O)c2sc3nc(C)cc(C)c3c2NC(=O)c2ccccc2)c(C)c1	none (no result: DRD3 antagonist)
COCCNC(=O)c1ccc(C2SCC(=O)N2Cc2ccco2)cc1 (stereo not given)	none
Cc1ccc(Oc2nc3c(c(=O)n(Cc4ccccc4)c(=O)n3C)n2C)cc1C	D3 ag 35.2 (no result: DRD3 antagonist)
NNc1nc2sc3c(c2c(=O)[nH]1)CCc1ccccc1-3	DRD3 antagonist -55
CCOc1ccccc1N1CCN(Cc2cccc(OC)c2O)CC1	DRD3 antagonist -93
CCOc1ccc(C(=O)NCC(=O)NCCSc2ccc(Br)cc2)cc1OCC	DRD3 antagonist inconclusive
CO/N=C/c1ccc(N2CCN(C(=O)c3cccc(C(F)(F)F)c3)CC2)c([N+](=O)[O-])c1	D3 ag 52
COc1ccc(CCNc2ccc(C(CC(N)=O)NC(=O)c3ccc(Br)cc3)cc2[N+](=O)[O-])cc1 (stereo not given)	DRD3 antagonist -68
Clc1ccc2nc3c4ccccc4cnn3c2c1	none
O=C(CCSCc1ccc(Cl)cc1)N1CCN(c2ccccc2F)CC1	none (no result: DRD3 antagonist)
Cc1ccc2nc(N(Cc3cccnc3)C(=O)c3ccco3)sc2c1	none (no result: DRD3 antagonist)
CC(=O)c1c(C)[nH]c(C(=O)OCC(=O)c2ccc(C)s2)c1C	D3 ag 44
O=c1[nH]ncc(N2CCN(Cc3ccccc3)CC2)c1Cl	DRD3 antagonist -71
O=[N+]([O-])c1c(NCCO)cc(N2CCCCCC2)c2nonc12	none
CCOc1ccc(CC(=O)NCCc2sc3nc(-c4ccc(F)cc4)nn3c2C)cc1	none (no result: DRD3 antagonist)
CCOC(=O)c1c(CC(C)C)csc1NC(=O)COC(=O)c1ccc(O)cc1	D3 ag 36
CCC(C)c1ccccc1OCCCNC1CCCC1 (stereo not given)	DRD3 antagonist -82
CN(C)S(=O)(=O)c1ccc(-c2csc(N/N=C/c3ccc(O)cc3)n2)cc1	D3 ag 35
CC(C)CC1Nc2ncnc(N3CCN(c4ccccc4)CC3)c2N(Cc2ccc(Br)cc2)C1=O (stereo not given)	none
COc1ccc(-c2oc3ncnc(NCCCN(C)C)c3c2-c2ccc(OC)cc2)cc1	DRD3 antagonist -104
CC(C)c1c(C(=O)N/N=C/c2cccc(OCc3ccccc3)c2)nnn1-c1nonc1N	D3 ag 39.6
CCC(C(=O)NCCCN(CC)Cc1ccccc1)n1nc(C)c2sc3ccccc3c2c1=O (stereo not given)	DRD3 antagonist -83.7
COc1cccc(C(=O)N(Cc2ccc(N(C)C)cc2)Cc2ccco2)c1	none (no result: DRD3 antagonist)
Cc1nc(-c2ccc(Cl)cc2)sc1C1(C)CC(c2ccc([N+](=O)[O-])cc2)=NO1 (stereo not given)	D3 ag 51

High-throughput results from PubChem.
